Laboratory results: PubChem BioAssay (NCI)
Compounds without any hit were thinned out: in the full panel of roughly 83,000, 20% have a hit.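 Cell lines were cultured in 96-well plates, exposed to a single compound concentration, and assessed for percent growth 48 hours later.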 A number with no mark means an inactive call. Calls of active or inactive are those of the source. Rule for the calls: active = growth percent below 10; inactive = the rest.

Each compound was assayed on MALME-3M melanoma (assay: NCI-60 one-dose screen, 48 h (100 = growth as untreated, 0 = no growth, -100 = all killed)). Conditions: 10 µM unless noted.

| Structure (SMILES) | growth |
| --- | --- |
| COC(=O)c1ccc2c(c1)C(=O)c1c-2n(CCCN)c(=O)c2cc([N+](=O)[O-])ccc12 | -96.9% (active) |
| O=C(Nn1c2c(sc1=Nc1ccccc1)C(=O)c1ccccc1C2=O)c1cc2ccc1CCc1ccc(cc1)CC2 | -69.3% (active) |
| O=C(CN1C(=O)CCC1=O)Nc1ncc(Cc2ccc(F)cc2)s1 | 99.8% |
| Nc1ncnc2c1N=C(c1ccc(Cl)cc1)CC(c1ccc3c(c1)OCO3)N2 (stereo not given) | 116% |
| N#C/C(=C/c1ccc([N+](=O)[O-])cc1)n1nnc2cc(F)c(F)cc21 | 74.8% |
| COc1ccc(C(=O)Nc2ncc(Cc3ccc(F)cc3)s2)cc1 | 60.2% |
| CCN1CCN(Cc2cn(CC(=O)Nc3ccc4c(ccn4Cc4ccccc4)c3)nn2)CC1 | 99.5% |
| CCOC(=O)C1=C(NC)OCC1=O | 113% |
| CC(=O)c1cc(O)c2ccccc2c1O | 95.9% |
| CC1(C)CC[C@]2(c3nnc(-c4ccncc4)o3)CC[C@H]3C(=CC[C@H]4[C@@]3(C)CC[C@H]3C(C)(C)C(=O)CC[C@]43C)[C@@H]2C1 | 86.9% |
| CC(C)(C)n1cc(-c2ccnc(NCCCNS(=O)(=O)c3ccc(F)cc3)c2)c(-c2cccc(F)c2)n1 | 85.4% |
| COc1cc(CNS(=O)(=O)c2ccc(C)cc2)ccc1OCc1cn(-c2ccc(Br)cc2)nn1 | 104% |
| Cc1ccc(-c2csc(NC(=O)CN3CCN(c4cc5c(cc4F)c(=O)c(C(=O)O)cn5C4CC4)CC3)n2)cc1 | -2.34% (active) |
| CCCCCCCCCCCCCCCCCCOc1ccccc1CC(=O)OCC[N+]1(C)CCCC1 | 31% |
| COc1ccc(-c2nc(/C=C3\SC(=NCc4ccccc4)NC3=O)c3ccccn23)cc1 | -33.1% (active) |
| COc1ccc2c3c([nH]c2c1)C(=O)c1nc(C)ccc1C3=O | -61.8% (active) |
| CN(CCOc1ccc(C#N)cc1)CCOc1ccc(C#N)cc1 | 76.5% |
| CCN1C(=O)N(CC)C2C1NN=c1s/c(=C\c3cccc([N+](=O)[O-])c3)c(=O)n12 (stereo not given) | 47.4% |
| O=C(CCCCCCN1CC(=O)N2[C@H](c3cc(Br)cs3)c3[nH]c4ccccc4c3C[C@H]2C1=O)NO | 18.6% |
| Cc1ccc(/C=C2\CN(C(=O)OC(C)(C)C)C/C(=C\c3ccc(C)cc3)C2=O)cc1 | 83.5% |

| Structure (SMILES) | growth |
| --- | --- |
| CN(C)CCNC(=O)c1cccc(-c2cnc3ccc(-c4ccc5c(c4)OCO5)nn23)c1 | 88.7% |
| Cn1c(=O)c2c(nc(NC3=NS(=O)(=O)c4ccccc43)n2CC(=O)N2CCc3ccccc32)n(C)c1=O | 103% |
| Cc1ccc(NC(=S)NNC(=S)NNc2ccccc2)cc1C | 102% |
| C=CCn1c(SCC(=O)Nc2ccc(C(=O)/C=C/c3cc4cc(OC)ccc4nc3Cl)cc2)nnc1-c1ccc(Br)cc1 | 92.5% |
| CCCC(=O)NC(c1ccc2c(c1)OCO2)c1ccc2cccnc2c1O (stereo not given) | 13.4% |
| c1ccc(C2=NN[C@H](c3cn(-c4ccccc4)nc3-c3ccccc3)C2)cc1 | 53.4% |
| C[C@@H]1CCC[C@H]1CC(N)C(=O)O (stereo not given in full) | 149% |
| O=C1c2cccnc2C(=O)c2c1c(C(=O)NCCCN1CCCCC1)c1ccccn21 | -92.6% (active) |
| CCCCCCCCn1ccc2cc(NC(=O)Cn3cc(CN4CCCCC4)nn3)ccc21 | -88.3% (active) |
| COC(C(=O)[C@@H](O)[C@@H](C)O)[C@@H]1Cc2cc3cc(O[C@H]4C[C@@H](O[C@H]5C[C@@H](O)[C@H](O)C(C)O5)[C@H](O)C(C)O4)c(C)c(O)c3c(O)c2C(=O)[C@H]1O[C@H]1C[C@@H](O[C@H]2C[C@@H](O[C@H]3C[C@@H](O)[C@H](OC)C(C)O3)[C@@H](O)C(C)O2)[C@H](O)C(C)O1 (stereo not given in full) | -30.7% (active) |
| CCCCN1C(=O)/C(=c2\sc3n(c2=O)C2C(NN=3)N(CC)C(=O)N2CC)c2ccccc21 (stereo not given) | 36.4% |
| COc1ccc2c(O)c(/C=C3\N=Nc4ncccc43)oc2c1C[C@H]1CCNC[C@H]1F | -21.6% (active) |
| COc1ccc2c(O)c(/C=C3\N=Nc4ccccc43)oc2c1C[C@@H]1CCNC[C@H]1F | 52.9% |
| COc1ccc(N2CCC(=O)NC2=S)cc1 | 110% |
| CC(=O)OCc1nc(C#N)c(N(C)C)o1 | 97.8% |
| O=C(Nc1ccc(NC(=O)c2cc(=O)[nH]c3ccccc23)cc1)Nc1cccc(C(F)(F)F)c1 | 31.7% |
| CCN(CC)CCCN1C(=O)c2c(c(C)c3c(oc4cc(O)ccc43)c2C)C1=O | -80.4% (active) |
| COc1cc(OC)cc(C2=C3CC[C@@H]4[C@H](CC[C@]5(C)C(=O)CC[C@@H]45)C3=CC3C(O)c4cccnc4N4C(=O)COC234)c1 (stereo not given in full) | 103% |
| Oc1ccc(CN2CCC(N3CCCCC3)CC2)c2cccnc12 | 9.88% (active) |
| CN(C)CC(=O)Nc1ccc2ncnc(Nc3ccc(Oc4cccc(C(F)(F)F)c4)c(Cl)c3)c2c1 | 69.7% |
